# Screens deposited in PubChem by National Center for Advancing Translational Sciences (NCATS).
# Compounds with a hit are over-represented: about 6.5% of the library has one in this group of screens.
# HCMV inh: qHTS Assay for inhibitors of the human cytomegalovirus (HCMV); 410,000 compounds, 4.5% hits; AID 1259415, 2018; activity change, negative = inhibition, % at 57.5 µM; HFF cells, HCMV-luciferase reporter, 72 h; active compounds read low; in the data active = activity change below about -60%; inconclusive = no clear call, values can overlap the other calls; inactive = above about -39%
#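 Steps: HFFs plated, 16 h 37C; compounds added; HCMV-luciferase added to MOI 1 PFU/cell; 72 h 37C; OneGlo reagent, 5 min room temperature; luminescence read, normalized to controls.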
# FMDV antiviral: High Throughput Screening for Foot and Mouth Disease Virus Antivirals; Potency, µM (doses to about 57.9 µM), for inactives: top-dose activity change, negative = inhibition, most hits filed as inhibitors; 410,000 compounds, 1.2% hits; AID 1159524, 2015; FMDV antiviral cell-based qHTS; calls by dose curve; tested in HEK293T cells; note: read-out not given here; potency is the fitted concentration of half-maximal effect; nearly all actives have a fitted effect of over 45% in size
# Marburg entry inh: qHTS for inhibitors of binding or entry into cells for Marburg Virus; Marburg virus pseudotyped entry inhibition, cell reporter; Potency, µM (doses to about 37.8 µM), for the others: at the top dose activity change, negative = inhibition, hits mostly inhibitors; 300,000 compounds, 1.8% hits; calls by dose curve; tested in HEK293 cells; note: potency is the fitted concentration of half-maximal effect
# Vaccinia mCherry: qHTS for Stage-Specific Inhibitors of Vaccinia Orthopoxvirus: mCherry Reporter Primary qHTS. Vaccinia virus mCherry reporter infection, fluorescence. Potency, µM (titrated, usually from 36.5 µM), inactives show top-dose activity change, negative = inhibition, most hits filed as inhibitors. 310,000 compounds, 0.63% hits; calls by dose curve; tested in A549 cells; note: potency is the fitted concentration of half-maximal effect; nearly all actives have a fitted effect of over 35% in size
# Vaccinia Venus: qHTS for Stage-Specific Inhibitors of Vaccinia Orthopoxvirus: Venus Reporter Primary qHTS; 330,000 compounds, 0.46% hits; Potency, µM (series often up to 36.5 µM), inactives show top-dose activity change, negative = inhibition, actives largely listed as inhibitors; Vaccinia virus Venus reporter expression, fluorescence; calls by dose curve; tested in A549 cells; note: potency is the fitted concentration of half-maximal effect; nearly all actives have a fitted effect of over 30% in size
# LASV entry inh: qHTS for Inhibitors of binding or entry into cells for Lassa Virus; Lassa virus pseudotype entry inhibition, cell reporter; Potency, µM (doses to about 37.9 µM), for the others: at the highest dose activity change, negative = inhibition, hits mostly inhibitors; 300,000 compounds, 1.2% hits; AID 540256, 2011; calls by dose curve; tested in HEK293 cells; note: potency is the fitted concentration of half-maximal effect; nearly all actives have a fitted effect of over 50% in size
# Numbers without * were called inactive; i = inactive; ? = inconclusive; / = no result shown; [ ] = another dose, or the depositor's remark. % is set by controls: 0 for no effect and ±100 for the full control effect.
SMILES,HCMV inh,FMDV antiviral,Marburg entry inh,Vaccinia mCherry,Vaccinia Venus,LASV entry inh
CC(=O)N1[C@H](C)C=C[C@]1(Cc1ccccc1)C(=O)NCCc1c[nH]c2ccccc12,/,5.6%,/,-10.2%,-16.1%,/
Cn1c(=NC(=O)CCl)sc2ccccc21,-99.4*,?,?,?,-28.5%,?
CCn1c(-c2ccccc2F)nc2cc(C(=O)NC(c3ccccn3)C(F)(F)F)cc(NC(C)=O)c21 (stereo not drawn),/,10.8%,/,-11.2%,-6.0%,/
O=C1NC(=S)S/C1=C\C=C\c1ccc([N+](=O)[O-])o1,-99.8*,?,?,?,?,?
Cc1c(C(=O)Nc2ccc(F)c(Cl)c2)sc2nc3n(c(=O)c12)CCC3,49.7,4.7%,/,-19.0%,-19.7%,?
Cc1ccc(N2C(N)=C(C#N)C(c3ccsc3)C3=C2CC(C)(C)CC3=O)cc1 (stereo not drawn),-100.7*,-25.9%,?,-22.8%[1.46 µM],-23.0%,?
CC(=O)Nc1ccc(NC(=O)CSc2nnc(-c3ccc4c(c3)OCO4)o2)cc1,0.0,0.6%,/,/,/,/
O=C(CCCn1ccc2cc(S(=O)(=O)N3CCCC3)ccc21)NCc1ccc(Cl)cc1,-86.8*,?,/,-26.4%[7.34 µM],-28.6%[7.34 µM],?
Oc1c(C(c2ccccc2F)N2CCC3(CC2)OCCO3)sc2nc(-c3ccco3)nn12 (stereo not drawn),11.0,11.9%,/,-4.6%,-3.1%,?
O=C(Cc1ccc(F)cc1)N1CCN=C1SCc1ccc([N+](=O)[O-])cc1,-68.2*,-19.5%,?,-24.5%,-18.3%,-16.7%
O=C(N/N=C/c1sc2ccccc2c1O)c1ccccc1,/,-2.6%,?,10µM*,-23.3%,?
Cc1cccc2cc(C#N)c(NCCNC(=O)COc3ccccc3)nc12,-23.0,-18.1%,/,/,/,/
Cn1c(=O)[nH]c(Nc2ccccc2)c([N+](=O)[O-])c1=O,-93.8*,2.3%,7.6%[46.1 µM],-12.1%,-1.3%,-12.9%
COc1ccc(C(=O)Nc2ccccn2)cc1,33.7,5.0%,18.4%[46.1 µM],10.2%,15.5%,13.4%
CCCn1c(=O)c2sccc2n2c(CCCC(=O)N3CCN(c4cccc(C)c4C)CC3)nnc12,-16.7,15.8µM*,/,-26.1%,-21.6%,3.7%[46.1 µM]
COc1ccc(-c2cc3nc(C)n(N)c(=O)c3s2)cc1,-38.5,7.94µM*,/,/,/,/
CC(C)CC(=O)NC(=S)Nc1ccc(N2CCCC2)c(Cl)c1,-62.4*,35.0%,?,-4.6%,-4.7%,-16.8%
Cc1csc(NC(=O)c2cnc3ccccc3n2)n1,-29.5,?,5.62µM*,3.1%,7.7%,?
CC[C@@]1(C(=O)OC)N[C@H](CN(C)C(=O)Nc2ccccc2)[C@@H]2C(=O)N(C)C(=O)[C@@H]21,-2.0,4.47µM*,/,-3.8%,-17.6%,/
COc1ccc(-c2noc(N3CCC(C(=O)N4CCN(c5cccc(C)c5C)CC4)CC3)n2)cc1,-29.2,-29.9%,/,-12.3%[7.34 µM],-22.0%[7.34 µM],13.5%[46.1 µM]
COc1ccc(-c2nc3scc(CCNS(=O)(=O)c4cccs4)n3n2)cc1,?,6.3%,/,-9.3%,-11.7%,-18.4%[46.1 µM]
COc1ccc(Br)cc1Cn1nnc(C(=O)Nc2ccc(C)cc2C)c1N,-74.0*,-4.2%,?,?,-22.0%,6.6%[46.1 µM]
Cc1nn(CC(=O)N2CCCCC2)c(=O)c2cc3occc3n12,-16.4,-3.8%,9.4%[46.1 µM],-10.7%,-9.3%,?
COc1cccc(N2CCN(c3ncnc4c3[nH]c3ccc(F)cc34)CC2C)c1 (stereo not drawn),-97.1*,2µM*,?,/,7.08µM*,2.82µM*
O=C(CSc1ncnc2c1oc1ccccc12)N1CCN(c2ccccc2)CC1,36.9,0.2%,1.0%,/,/,5.8%
SMILES,HCMV inh,FMDV antiviral,Marburg entry inh,Vaccinia mCherry,Vaccinia Venus,LASV entry inh
O=C(CC1CS(=O)(=O)CC1CC(=O)Nc1ccc2c(c1)OCCO2)Nc1ccc2c(c1)OCCO2 (stereo not drawn),-80.7*,?,/,/,/,/
CCOc1ccc(-n2c(C)c3c(C)nnc(C)c3c2C)cc1,-62.2*,?,/,?,?,/
Cc1cc(N2CCN(Cc3nc(-c4ccc(Cl)cc4)oc3C)CC2)cc(C)n1,?,-29.9%,3.98µM*,-27.1%,?,?
Cc1ccc(C)c(CN2C(=O)c3ccccc3S(=O)c3ccc(C(=O)N4CCCCC4)cc32)c1 (stereo not drawn),0.8,0.0%,?,2.2%,-11.3%,?
Cc1nc2sc(C(c3ccc(Cl)cc3)N3CCOCC3)c(O)n2n1 (stereo not drawn),-100.6*,-2.4%,-18.6%,-17.4%,-13.5%,-16.9%
Cc1ccc(-c2cc3nccc(-c4cc([N+](=O)[O-])ccc4O)n3n2)cc1,-62.9*,-11.4%,-4.6%[46.1 µM],-20.6%,-10.6%,?
COc1ccc(Nc2nnc(-c3ccc(C)c(S(=O)(=O)NCc4nc5ccccc5[nH]4)c3)c3ccccc23)cc1,-95.3*,41.8%,?,?,?,-24.9%[46.1 µM]
O=C(CSc1n[nH]c(-c2ccncc2)n1)Nc1ccc(F)cc1,3.4,-7.8%,-5.8%,-4.6%,-2.0%,9.3%
COc1ccc(C(=O)NCC2(N3CCN(C)CC3)CCCCC2)cc1,-8.5,-16.1%,-14.3%[46.1 µM],-0.3%,-3.1%,-2.9%[46.1 µM]
CCOc1ccccc1CNC(=O)c1cc2cc(S(=O)(=O)N3CCCCC3)ccc2n1C,31.3,-16.4%,/,-11.8%,-12.9%,?
Cn1c(NCc2c(O)ccc3ccccc23)nc2ccccc21,47.0,?,20.6µM*,/,/,10.7%
O=C1NC(=O)C(Cc2ccccc2)(C2CCN(Cc3cccn3-c3cccnc3)CC2)N1 (stereo not drawn),/,6.0%,/,-1.6%,-10.3%,/
COC(=O)CCC(=O)NC(=S)Nc1ccc(S(=O)(=O)Nc2cc(OC)nc(OC)n2)cc1,-25.8,108.4%,34.7%,-14.5%,-10.0%,9.4%
COc1ccc(CCN(C)CC(O)COc2c(C)ccc(C)c2C)cc1OC (stereo not drawn),-4.3,-27.4%,/,/,/,/
Cc1ccc(C)c(N2CCN(C(=O)c3ccc(NC(=O)c4nsc5ccccc45)cc3)CC2)c1,29.4,28.7%,/,-18.2%,-13.1%,5.4%[46.1 µM]
